High-throughput results as filed in PubChem BioAssay.
ugtP null kill: compounds lethal to S. aureus RN4220 ugtP deletion mutant; growth inhibition, % (test concentration not listed); AID 1259309; OD600 growth, 16 h; 0.54% of 330,000 active; in the data active = growth inhibition above about 68%;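 also: plate controls were untreated wells for no effect and antibiotic for full effect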
Mtb hypoxia inh: reduces hypoxia-regulated biosensor signal in M. tuberculosis | fluorescence inhibition, % (no concentration beside the values) | AID 1159583 | 0.1% of 300,000 active | M. tuberculosis hypoxia-regulated fluorescent reporter, fluorescence; in the data active = fluorescence inhibition mostly above about 23%, no sharp cut-off; inactive = mostly below about 17%
Sa RN4220 lethal: S. aureus RN4220 growth inhibition; OD600, 16 h; inhibition, % (test concentration not listed); 0.33% of 330,000 active; AID 1259311; in the data active = inhibition above about 85%;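 also: plate controls were untreated cells for no effect and reference antibiotic for full effect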
PriA SSB inh: K. pneumoniae PriA-SSBct interaction inhibition | AlphaScreen SSBct-PriA binding, biotinylated peptide | inhibition, % at 33 µM | 0.6% of 430,000 active | AID 1272365; in the data active = inhibition mostly above about 37%, no sharp cut-off; inactive = mostly below about 20%;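 also: plate controls were negative control peptide for no effect and reference peptide for full effect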
CCHFV vOTU inh: CCHFV vOTU protease inhibition | 0.55% of 370,000 active | AID 651958 | Pep-AMC fluorescence | inhibition, % at 11.5 µM; in the data active = inhibition above about 30%; also: 0% = vehicle wells with enzyme and 100% = no enzyme wells
An asterisk follows results filed as active; . = no result shown. Compounds with a hit are over-represented: about 1.4% of the library has one in this group of screens.

SMILES	ugtP null kill	Mtb hypoxia inh	Sa RN4220 lethal	PriA SSB inh	CCHFV vOTU inh
O=S(=O)(Nc1cccc2cccnc12)c1ccc(S(=O)(=O)N2CCCC2)cc1	5	6	1	45*	3
Ic1ccc(Cn2c(-c3ccc(I)o3)nc3ccccc32)o1	.	.	.	1	.
CN(C)c1cccc(C(=O)N2CCC(CSCc3ccco3)CC2)c1	.	.	.	29*	.
O=C1NC2(CCN(S(=O)(=O)c3cccnc3)CC2)C(=O)N1Cc1ccccc1	.	.	.	-4	.
CC(=O)c1sc(NC(=O)c2cc(C)on2)nc1C	.	.	.	-9	.
COc1ccc(C(=O)c2c(C(F)(F)F)oc3c2C(=O)c2ccccc2C3=O)cc1	33	.	94*	57	.
NNc1nc(Nc2ccc([N+](=O)[O-])cc2)nc(N2CCCCCC2)n1	-11	-2	8	54*	1
CC1CN(c2ccc([N+](=O)[O-])c3cccnc23)CC(C)N1 (centres undefined)	-5	8	-12	38*	32*
COC(=O)C1=C(C)N(Cc2ccccc2)C(=NCc2cccc(C(F)(F)F)c2)N[C@H]1c1cccc(C(F)(F)F)c1	.	.	.	-10	.
O=C(CN1CSCC1=O)Nc1nc(-c2ccccn2)cs1	.	.	.	56	.
CCCN1CCN(CCCNC(=O)c2ccc3nc(N4CCCCC4)sc3c2)CC1	5	5	2	100*	-1
O=C1Nc2ccccc2Oc2ccc(NC(=O)c3ccccc3S(=O)(=O)C(F)F)cc21	.	.	.	-21	.
O=C(c1ccncc1)N1CCC(Oc2cnccn2)CC1	.	.	.	-7	.
COc1ccc(C(=O)Oc2cccc3cccnc23)cc1[N+](=O)[O-]	-1	2	10	0	0
CCCNC1=C(C)C(=O)C2=C(C1=O)C(COC(N)=O)[C@]1(OC)C3NC3CN21 (some centres undefined)	97*	.	99*	-13	-6
O=C(NC(NC(=S)Nc1ccc(Cl)cc1Cl)C(Cl)(Cl)Cl)c1cccc([N+](=O)[O-])c1 (centres undefined)	73	-9	87*	28	-9
COc1ccc2nc3ccccc3nc2c1N	0	14	9	48*	2
O=C(CN1C(=O)COc2ccccc21)Nc1ccccc1	.	.	.	37	.
CCCC12CN3CC(CCC)(CN(C1)C3c1ccccn1)C2=O (centres undefined)	0	-2	1	58*	3
COc1ccc(C2=NOC(CNC(N)=S)C2)cc1 (centres undefined)	83*	.	73	-8	0
Cc1ccc(NN=C2CS(=O)(=O)N(C)c3ccsc32)cc1	93	20	99*	28	.
COc1ccc(-c2cc3c(=O)n(CC(=O)N4CCN(C)CC4)ncn3n2)cc1	5	3	6	101*	7
COc1ccc(-n2c(Cc3cccn3C)nnc2SCC(=O)Nc2ccc3c(c2)OCO3)cc1	6	.	-2	11	-4
CC(=O)c1cccc(NC(=O)NC2CCCCCCC2)c1	-4	33*	2	3	2
C=CCNc1oc(Cc2cccc3ccccc23)nc1C#N	10	12	5	3	7
SMILES	ugtP null kill	Mtb hypoxia inh	Sa RN4220 lethal	PriA SSB inh	CCHFV vOTU inh
Cc1cc(C)n(-c2nc3ccccc3c3nc(C)nn23)n1	-16	-5	0	104*	4
O=C1C(NS(=O)(=O)c2ccccc2)=C(N2CCN(c3ccc(F)cc3)CC2)C(=O)c2ccccc21	-2	-8	-5	23	19
COc1ccc(N(C(=O)c2ccncc2)S(=O)(=O)c2ccccc2)cc1	5	3	5	-10	-5
CCN1/C(=C/c2sc(-c3ccccc3C)c[n+]2C)Sc2ccccc21	101*	.	100*	.	-10
CNc1nc(-c2c[nH]c3ccccc23)cs1	-13	.	8	52*	7
CC(=O)c1ccc2c(c1)C1C=CCC1C(C(=O)O)N2 (centres undefined)	-6	6	11	16	50*
CC1Oc2cc3c(-c4c(O)cc(O)c5c(O)c6c(cc45)OC(C)C(C)C6=O)c(O)cc(O)c3c(O)c2C(=O)C1C (centres undefined)	98*	.	98*	3	.
S=C(Nc1ccccn1)c1ccccn1	0	.	-8	81*	3
O=C(Nc1ccccc1)ON=C1CCCCC1c1ccc([N+](=O)[O-])cc1[N+](=O)[O-] (centres undefined)	-4	.	0	13	.
Cc1ccc(C=NNC(=O)C2CN(S(=O)(=O)c3ccccc3)CCN2S(=O)(=O)c2ccccc2)cc1 (centres undefined)	7	7	3	6	.
COC(=O)N1CCCCC1c1cc(C(=O)NCc2ccc(Cl)c(Cl)c2)no1 (centres undefined)	.	.	.	.	9
CSC1CC2CCC(C1)N2C(=O)c1cc2cc(F)ccc2s1 (centres undefined)	.	.	.	-4	.
O=C1/C(=C/c2ccco2)Oc2c1ccc1c2CN(Cc2ccccn2)CO1	.	.	.	97*	.
CCOc1ccccc1C(=O)Nc1ccccc1Cl	.	.	.	-35	.
Cc1nn(-c2ccccc2)nc1C(=O)Nc1nnc(C(F)(F)F)s1	86*	1	79	-5	-6
CCCCOc1ccc(NC(=O)NCC(c2ccsc2)N(C)C)cc1 (centres undefined)	.	.	.	-1	.
Brc1ccc(-c2cn3c(n2)CCc2ccc4cccnc4c2-3)cc1	-13	-5	3	53*	5
Nc1nc(-c2cc(Cl)ccc2Cl)cs1	.	.	.	2	.
CC(C)Cc1nc2sc3c(c2c(=O)n1N)CC(C(C)C)OC3 (centres undefined)	-1	14	5	-3	-10
CCOC(=O)C1=C(C)N=c2s/c(=C/c3cccc([N+](=O)[O-])c3O)c(=O)n2C1c1ccc(OC)cc1OC (centres undefined)	.	.	.	.	-8
COc1ccc(N2CCN(C(=O)c3ccc(CS(=O)Cc4ccc(C)cc4)o3)CC2)cc1 (centres undefined)	96*	3	-7	5	6
CCn1cc(C(=O)O)c(=O)c2cc(F)c(N3CCN(C(=S)NC(=O)c4ccc(F)cc4)CC3)cc21	84	7	86	-3	2
O=C(NC1CCCCN(Cc2ccc(Cl)cc2)C1=O)C1C2CC3CC(C2)CC1C3 (centres undefined)	.	.	.	.	1
O=[N+]([O-])c1ccc(C[n+]2cccc3ccc4cccnc4c32)cc1	3	18	-3	90*	-6
O=C(CN1C(=O)CCOc2ccccc21)Nc1nc(-c2ccccn2)cs1	.	.	.	93*	.
COc1ccc(NC(=O)C2C(C=C(Cl)Cl)C2(C)C)cc1 (centres undefined)	.	.	.	-5	.
O=C(c1csc(Nc2ccccc2)n1)N1CCN(c2ccccc2)CC1	.	.	.	21*	.
